Data from PubChem BioAssay.
Activity calls are given as the source filed them.

Assay: basal S. cerevisiae growth modulation, no modifier, primary screen, OD600, strain BY4716, 24 h, basal condition (AID 1173)
Conditions: OD600, 24 h, higher = more signal, called active from +8 up or from −8 down

Q: For `CC1CC/C=C\[C@H]2OC34C=CCN(c5ccc6ccccc6c5)C(=O)[C@H]3N(CCCCCO)C(=O)[C@@H]4C2C(=O)O1` (stereo not given in full), which z-score is on record?
A: -0.317 (inactive)

Q: For `CN1C(=O)C2C=CC(C(O)C(C)(C)C)N(Nc3ccccc3)C2C1=O` (stereo not given), which z-score is on record?
A: 0.66 (inactive)

Q: For `Cc1ccc(S[C@]2(C(=O)NCCCN(C)C)CC(=O)N(Cc3ccccc3)[C@@H]2c2ccc(CO)cc2)cc1`, which z-score is on record?
A: -0.686 (inactive)

Q: With `O=C1O[C@H](c2ccccc2)[C@H](c2ccccc2)N2[C@H]1[C@@H](C(=O)NC[C@H](O)c1ccccc1)[C@]1(C(=O)Nc3ccc(C#CC4=CCCCC4)cc31)[C@H]2c1ccc(O)cc1` as the compound, how does the z-score read?
A: -0.48 (inactive)

Q: With `O=C(CS)NCCCCCNC(=O)[C@H]1C[C@H]2C(=O)N[C@@H](Cc3ccccc3)C(=O)N2[C@H]1c1cccc(OCCO)c1` as the compound, how does the z-score read?
A: -0.525 (inactive)

Q: For `CCCC[C@H]1OB(O)C[C@H]2C1=C(COc1ccccc1)C[C@H]1C(=O)N(Cc3ccccc3)C(=O)[C@H]12`, which z-score is on record?
A: -1.91 (inactive)

Q: Which z-score does the source give for `O=c1cccc(-c2cccc3ccccc23)o1` here?
A: -14.1 (active)

Q: Which z-score does the source give for `CCCCCN1CC=CC23O[C@@H]4C=CCCOC(=O)C4[C@H]2C(=O)N(CCCO)[C@@H]3C1=O` (stereo not given in full) here?
A: -0.613 (inactive)

Q: For `CS(=O)(=O)CCOC(=O)C1=CC(c2ccc(CO)cc2)=CC(c2cccs2)N(Cc2cccc(OC(F)(F)F)c2)C=C1C(=O)OCCS(C)(=O)=O` (stereo not given), which z-score is on record?
A: -4.14 (inactive)

Q: With `C#C[C@H](O[Si](C#CCCCCCC)(C(C)C)C(C)C)c1ccccc1` as the compound, how does the z-score read?
A: 0.0181 (inactive)

Q: With `COc1ccc([Si](C)(C)[C@@H]2[C@@H](CCO)O[C@]3(C(=O)N(Cc4ccccc4)c4ccc(N(C=O)c5ccccc5)cc43)[C@H]2C)cc1` as the compound, how does the z-score read?
A: 1.59 (inactive)

Q: With `C=C(COC)C(=O)CC[C@H](OC(=O)c1cccnc1)c1ccccc1OCCO` as the compound, how does the z-score read?
A: -0.332 (inactive)

Q: Which z-score does the source give for `C=CCC(OC(C)=O)[C@@H]1[C@@H](N(Cc2cc3ccccc3o2)C(=O)c2ccc(C)cc2)c2cc(OCCCO)ccc2N1C(=O)c1ccc(-c2ccccc2)cc1` (stereo not given in full) here?
A: -2.68 (inactive)

Q: For `NC(=O)[C@]1(Cc2ccccc2)N=C(c2ccc(OCCCO)cc2)O[C@@H]1c1ccccc1`, which z-score is on record?
A: -1.06 (inactive)

Q: With `[N-]=[N+]=NCc1ccccc1C[C@]1(C(=O)NCCN2CCOCC2)N=C(c2ccc(OCCCO)cc2)O[C@H]1c1ccccc1CN=[N+]=[N-]` as the compound, how does the z-score read?
A: -2.56 (inactive)

Q: With `CCOC(=O)C1=CC[C@@H](c2cccc(Cl)c2)N(S(=O)(=O)c2ccc(C)cc2)[C@H]1c1ccc(C#N)cc1` as the compound, how does the z-score read?
A: 2.09 (inactive)

Q: For `O=c1cccc(-c2ccccc2)o1`, which z-score is on record?
A: -5.07 (inactive)

Q: With `CC(=O)NCCCC[C@@H]1NC(=O)[C@@H]2C[C@H](C(=O)NCc3ccc(F)cc3)[C@H](c3ccc(O)cc3)N2C1=O` as the compound, how does the z-score read?
A: -0.462 (inactive)

Q: With `O=C1OCCC=C[C@H]2OC34C=CCN(c5ccc6ccccc6c5)C(=O)[C@H]3N(CCCCCCO)C(=O)[C@@H]4C12` (stereo not given in full) as the compound, how does the z-score read?
A: -0.546 (inactive)

Q: Which z-score does the source give for `O=C1OCCC/C=C\[C@H]2OC34C=CCN(Cn5nnc6ccccc65)C(=O)[C@H]3N(CCCO)C(=O)[C@@H]4C12` (stereo not given in full) here?
A: 0.351 (inactive)

Q: Which z-score does the source give for `CC(C)OC(=O)C1=CCC(c2cccc(Cl)c2)O1` (stereo not given) here?
A: -5.96 (inactive)

Q: With `O=C1[C@H]2C=C(Br)[C@H](C[C@@H]2OCCOCCO)[C@@]12CO2` as the compound, how does the z-score read?
A: 1.2 (inactive)

Q: With `O=c1cccc(-c2ccc3ccccc3c2)o1` as the compound, how does the z-score read?
A: -16.1 (active)

Q: Which z-score does the source give for `CCCCCCCCCCC(O)C1C=CC2C(=O)N(c3ccccc3)C(=O)C2N1Nc1ccc([N+](=O)[O-])cc1` (stereo not given) here?
A: 0.673 (inactive)

Q: Which z-score does the source give for `CN1C(=O)C2C=CC(C(O)c3ccccc3)N(NC(=O)OC(C)(C)C)C2C1=O` (stereo not given) here?
A: 1.34 (inactive)

Q: With `CN(C)CCCC[C@@H]1NC(=O)[C@@H]2C[C@H](C(=O)NCCCCCCN)[C@H](c3ccc(O)cc3)N2C1=O` as the compound, how does the z-score read?
A: 0.531 (inactive)

Q: Which z-score does the source give for `CCOC(=O)C[C@H]1[C@H](OC(=O)c2cc3ccccc3oc2=O)[C@@H](NC(=O)c2ccc3ccccc3c2)c2cc(OCCCO)ccc2N1C(=O)c1ccccc1` here?
A: -1.31 (inactive)

Q: For `COc1ccc([Si](C)(C)[C@@H]2[C@@H](CCO)O[C@]3(C(=O)N(Cc4ccc(N5C(=O)c6cccc7cccc5c67)cc4)c4ccccc43)[C@H]2C)cc1`, which z-score is on record?
A: 0.338 (inactive)

Q: With `O=C(NCC(O)CO)[C@@]1(Cc2ccccc2)COC(c2ccc(OCCCO)cc2)=N1` (stereo not given in full) as the compound, how does the z-score read?
A: -0.339 (inactive)

Q: With `CC(C)(C)OC(=O)CC[C@]1(C(=O)NCC(O)CO)N=C(c2ccc(OCCCO)cc2)O[C@H]1c1ccccc1CN=[N+]=[N-]` (stereo not given in full) as the compound, how does the z-score read?
A: -0.694 (inactive)

Q: For `C=C(/C(=C/C[C@@H](OC(C)=O)c1ccc(CO)o1)c1cnc2ccccc2c1)C(C)C`, which z-score is on record?
A: -0.177 (inactive)

Q: With `O=C1O[C@H](c2ccccc2)[C@H](c2ccccc2)N2[C@H]1[C@@H](C(=O)NC[C@H](O)c1ccccc1)[C@]1(C(=O)Nc3ccc(C#CC4(O)CCCCCC4)cc31)[C@H]2c1ccccc1OCCO` as the compound, how does the z-score read?
A: 1.6 (inactive)

Q: For `O=C1C[C@@](C(=O)O)(c2ccc([N+](=O)[O-])cc2)[C@@H](c2ccc(CO)cc2I)N1C1CCCCC1`, which z-score is on record?
A: -5.06 (inactive)

Q: For `COc1ccc(CCNC(=O)[C@@]2(C)c3ccccc3C(=O)N(Cc3ccccc3)[C@H]2c2ccc(CO)cc2)cc1`, which z-score is on record?
A: -1.12 (inactive)

Q: For `CC1CC/C=C\[C@H]2OC34C=CCN(Cn5nnc6ccccc65)C(=O)[C@H]3N(CCCO)C(=O)[C@@H]4C2C(=O)O1` (stereo not given in full), which z-score is on record?
A: 1.06 (inactive)
